Tests used:
Conditions in all cases: concentration: 1 μM, replicates: in singlicate; n = 1
KIT-autoinhibited = tested on: KIT-autoinhibited
KIT = tested on: KIT
LATS1 = tested on: LATS1
LATS2 = tested on: LATS2
LCK = tested on: LCK
LIMK1 = tested on: LIMK1
LIMK2 = tested on: LIMK2
LKB1 = tested on: T1, LKB1
T1 construct: gene STK11

LOK = tested on: T2, LOK
T2 construct: gene STK10

LRRK2 = tested on: LRRK2
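Also: KINOMEscan kinase panel screen.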

SMILES	%Inh (KIT-autoinhibited)	%Inh (KIT)	%Inh (LATS1)	%Inh (LATS2)	%Inh (LCK)	%Inh (LIMK1)	%Inh (LIMK2)	%Inh (LKB1)	%Inh (LOK)	%Inh (LRRK2)
CN1c2ccc(CNc3ccc(F)cc3)cc2-c2c(cnn2C)S1(=O)=O	15%	0%	0%	0%	7%	0%	0%	8%	0%	0%
O=c1cc(N2CCOCC2)nc2n(Cc3cccc(C(F)(F)F)c3)ccn12 [GSK2297543]	2%	13%	0%	0%	22%	0%	7%	10%	0%	0%
Cc1nnc(-c2ccc3ncc(-c4ccc(S(C)=O)cc4)n3c2)o1 (centres unmarked)	7%	59%	17%	13%	0%	0%	0%	3%	0%	3%
Fc1ccc(-c2ncn(CCCN3CCOCC3)c2-c2ccccn2)cc1 [SB-211742]	0%	0%	10%	0%	28%	0%	0%	33%	8%	0%
CN(C(=O)c1ccc(-c2cc(-c3c[nH]nc3-c3ccccn3)ccn2)cc1)C1CCOCC1 [GW810083]	0%	0%	0%	2%	0%	0%	0%	16%	0%	0%
COc1ccc(Nc2nccc(N3CCC(NC(=O)Nc4cc(C)ccc4C)C3)n2)cc1 (centres unmarked) [GSK1379741]	0%	25%	0%	0%	0%	0%	0%	0%	0%	0%
O=c1cc(N2CCOCC2)nc2n(Cc3cccc(F)c3)ccn12 [GSK2297430]	0%	10%	0%	0%	23%	9%	5%	0%	0%	31%
O=C(Nc1cccc(-c2nn3ncccc3c2-c2ccnc(Nc3cccc(C(F)(F)F)c3)n2)c1)c1c(F)cccc1F [GSK299495]	0%	98.7%	13%	6%	98.2%	9%	0%	0%	96.6%	0%
O=C1Cc2cc(Nc3nc(NCc4cccc(S(=O)(=O)C(F)(F)F)c4)ncc3C(F)(F)F)ccc2N1	0%	16%	11%	0%	0%	1%	9%	0%	1%	11%
Cn1cc(-c2ccc3c(c2)CCN3C(=O)Cc2ccccc2Cl)c2c(N)ncnc21 [GSK2608885]	4%	99.9%	15%	25%	99.5%	32%	6%	17%	99.8%	0%
Fc1ccc(-c2nn3c(OCC(F)(F)F)cccc3c2-c2ccncc2)cc1 [GW514784]	0%	24%	41%	0%	7%	0%	0%	9%	0%	19%
Cc1cccc(-c2nc(-c3ccc(S(C)(=O)=O)cc3)sc2-c2ccncc2)c1	7%	18%	36%	50%	23%	0%	1%	0%	0%	2%
O=c1cc(N2CCOCC2)nc2n(Cc3cccc(Cl)c3Cl)c(C3CC3)nn12 [GSK2358994]	15%	0%	0%	27%	23%	9%	8%	15%	0%	0%
CCc1nc(-c2cccc(C)c2)c(-c2ccnc(NCc3ccccc3)c2)s1	0%	26%	21%	0%	0%	0%	0%	0%	19%	3%
COc1ccc(Nc2nccc(N3CCC(NC(=O)Nc4cccc(C(C)=O)c4)C3)n2)cc1 (centres unmarked) [GSK1379731]	0%	49%	0%	0%	0%	1%	0%	5%	0%	2%
c1ccc(-c2n[nH]cc2-c2ccnc3ccccc23)nc1 [GW271431]	11%	20%	0%	4%	17%	21%	30%	18%	0%	0%
c1ccc(-c2cc(-c3c[nH]nc3-c3ccccn3)ccn2)cc1 [GW576604]	0%	9%	0%	0%	0%	0%	0%	17%	0%	0%

Source: article PMC5540273 (PLoS ONE, 2017)
